# High-throughput results from PubChem.
# The sample as a whole holds a higher share of hits than the screen did.
# ERp5 block: ERp5 (human) disulfide isomerase inhibition; Q15084; ERp5 insulin aggregation, absorbance 650 nm, 90 min; inhibition, % at 9.99 µM; hit rate 0.05% among 350,000;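 active = mean replicate inhibition above about 25%, with every replicate also reaching it, limit read from the data, passing the limit was not always enough; inconclusive = only one of those two criteria met; inactive = neither criterion met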
# SIRT5 inh: inhibitors of human sirtuin-5 desuccinylase; Q9NXA8; Purified SirT5, succinyl-peptide AMC, trypsin-coupled fluorescence; inhibition, % at 15 µM; hit rate 1.1% among 330,000; AID 652115; in the data active = inhibition above about 15%; inconclusive = no clear call, values can overlap the other calls
# PDI inh: PDI (human) enzyme inhibition; P07237; PDI insulin aggregation turbidity, A650, 90 min; inhibition, % at 10 µM; hit rate 0.052% among 350,000; AID 588391;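 active = mean inhibition across replicates of 30% or more, whatever share of single replicates reach that level; inconclusive = mean inhibition below 30% while every single replicate reaches 30%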
# HDAC3 inhib: blocks human histone deacetylase 3; recombinant HDAC3, fluorogenic peptide/trypsin coupled, fluorescence; hit rate 0.15% among 320,000; inhibition, % at 8.3 µM; in the data active = inhibition above about 26%, passing the limit was not always enough; inconclusive = no clear call, values can overlap the other calls
# ERAP1 HTS inh: ERAP1 (human) enzyme inhibition; Q9NZ08; inhibition, % at 10.7 µM; recombinant ERAP1, Leu-AMC fluorescence, 60 min; hit rate 0.15% among 340,000;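 active = mean replicate inhibition of at least 30%, or all replicates individually reaching that 30% level; inactive = mean below 30% and not every replicate reaching it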;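 also: 0% = neutral control wells and 100% = L-leucinethiol positive control wells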
# Target sequence (Q9NZ08 whole entry, looked up): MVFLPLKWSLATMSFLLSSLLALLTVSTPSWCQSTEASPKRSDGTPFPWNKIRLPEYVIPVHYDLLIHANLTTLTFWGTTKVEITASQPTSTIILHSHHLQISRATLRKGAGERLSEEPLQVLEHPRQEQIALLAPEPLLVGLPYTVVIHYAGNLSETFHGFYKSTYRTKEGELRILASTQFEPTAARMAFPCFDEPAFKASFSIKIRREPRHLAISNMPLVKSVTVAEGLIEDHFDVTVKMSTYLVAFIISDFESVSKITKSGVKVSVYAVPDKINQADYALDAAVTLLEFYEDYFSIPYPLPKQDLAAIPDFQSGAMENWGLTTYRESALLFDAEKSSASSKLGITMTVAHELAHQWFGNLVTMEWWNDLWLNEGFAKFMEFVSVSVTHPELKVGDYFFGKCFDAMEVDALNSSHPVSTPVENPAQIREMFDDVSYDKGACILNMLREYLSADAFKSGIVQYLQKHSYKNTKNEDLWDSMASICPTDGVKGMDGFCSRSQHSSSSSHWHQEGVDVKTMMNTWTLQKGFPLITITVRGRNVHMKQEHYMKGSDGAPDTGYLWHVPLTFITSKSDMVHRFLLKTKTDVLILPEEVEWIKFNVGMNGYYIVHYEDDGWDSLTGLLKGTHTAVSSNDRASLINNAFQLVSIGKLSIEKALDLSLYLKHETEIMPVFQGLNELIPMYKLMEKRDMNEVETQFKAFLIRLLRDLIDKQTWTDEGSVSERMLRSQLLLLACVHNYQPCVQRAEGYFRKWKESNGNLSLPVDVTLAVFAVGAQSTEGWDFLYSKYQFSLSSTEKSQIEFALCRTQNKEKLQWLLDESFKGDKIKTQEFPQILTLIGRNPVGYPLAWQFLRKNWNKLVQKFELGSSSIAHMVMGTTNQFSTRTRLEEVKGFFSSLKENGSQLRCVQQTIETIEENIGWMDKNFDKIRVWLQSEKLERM
# * marks the source's active call; other numbers are inactive results; ? = inconclusive; · = not tested or not shown; ! = a repeat was not active.
SMILES,ERp5 block,SIRT5 inh,PDI inh,HDAC3 inhib,ERAP1 HTS inh
C[C@H]1CN([C@@H](C)CO)C(=O)Cc2cc(NC(=O)Nc3cccc4ccccc34)ccc2O[C@H]1CN(C)C(=O)Nc1cccc2ccccc12,26*,11,·,·,0
CN1C(=O)c2cc(NC(=O)c3ccccc3)ccc2OC[C@H]2O[C@H](CC(=O)NC3CCCC3)CC[C@@H]21,0,-2,·,·,-1
CSc1ccccc1C(=O)N1CCCCC1,1,20*,4,-1,-3
C[C@@H]1CN([C@H](C)CO)C(=O)c2cc(NS(=O)(=O)c3ccccc3)ccc2O[C@H]1CN(C)Cc1ccc(-c2ccccc2)cc1,-4,16*,·,·,-3
CCOC(=O)N1CCN(S(=O)(=O)c2c(C)nc3scc(C)n3c2=O)CC1,3,31*,-3,-2,1
CC(C)C#Cc1cnc2c(c1)C(=O)N([C@H](C)CO)C[C@H](C)[C@@H](CN(C)C(=O)CN1CCOCC1)O2,-9,39*,·,·,1
COc1cccc(-c2ccc([C@H]3[C@H](CO)N4C(=O)CN(C(=O)c5ccncc5)C[C@@H]34)cc2)c1,2,-4,·,·,-1
O=[N+]([O-])c1ccc2[nH]c(O)c(N=Nc3ccc(F)cc3)c2c1,0,-1,-17,-1,-1
O=C(O)CC(Sc1n[nH]c(=S)s1)C(=O)O (stereo not drawn),3,7,3,12,34*
CCCC(=O)N1CC2(C1)CN(C(=O)Nc1ccc(F)cc1)[C@@H](CO)c1c2c2ccc(OC)cc2n1C,3,4,·,·,2
Cc1ncc(CO)c(/C=N/NC(=O)c2ccccc2Br)c1O,6,-4,4,-24,54*
CC(C)c1cccc(C(C)C)c1NC(=O)CCl,-2,16*,-13,-6,2
Cn1c(=O)c2c([nH]c(=S)n2CCCc2ccccc2)n(C)c1=O,0,0,3,41*,22
CN(C[C@H]1N[C@@H](CO)[C@H]1c1ccc(C2=CCCC2)cc1)S(C)(=O)=O,5,2,·,·,0
Cc1ccc(C(=O)OCc2nc3ccsc3c(=O)[nH]2)o1,-8,-7,2,-3,2
CCc1cc2c(=O)c(-c3nc4ccccc4n3C)coc2c(CN2CCCCC2)c1O,-3,34*,-12,·,3
CCc1nc2ccccc2c(C(=O)OCC(=O)NCCCN2CCCC2=O)c1C,-13,19*,-1,-5,13
C[C@H](NC(=O)C[C@H]1CC[C@H]2[C@@H](COC[C@H](O)CN2C(=O)Nc2cccc(F)c2)O1)c1ccccc1,3,2,·,·,1
C[C@@H]1CN([C@H](C)CO)C(=O)c2cccc(NC(=O)NC3CCCCC3)c2O[C@H]1CN(C)Cc1ccc(Oc2ccccc2)cc1,-4,-5,·,·,1
CCOC(=O)N1CCN(C(=O)CNC(=O)C23CC4CC(CC(C4)C2)C3)CC1,2,2,4,-2,-1
CC1CCc2c(N3CCC(O)CC3)c(F)cc3c(=O)c(C(=O)O)cn1c23 (stereo not drawn),4,-1,1,-1,0
CN1c2ccc(C#Cc3cccnc3)cc2[C@@H]2[C@@H](CCN2S(=O)(=O)c2ccccc2F)[C@@H]1CO,-3,-26,·,·,1
Nc1c2c(nc3ccccc13)CCCC2,-4,-4,11,2,-4
Cc1ccc(NCC(=O)N/N=C/c2cccc(Br)c2)cc1,-3,16*,-1,-6,-2
CCOC(=O)CSc1nc2c(c(=O)[nH]c(=O)n2C)n1CCc1ccccc1,·,·,6,-70,·
SMILES,ERp5 block,SIRT5 inh,PDI inh,HDAC3 inhib,ERAP1 HTS inh
Cc1ccc(S(=O)(=O)N(C)C[C@H]2OCCCC[C@H](C)Oc3ccc(NS(=O)(=O)c4ccccc4)cc3C(=O)N([C@H](C)CO)C[C@H]2C)cc1,-1,27*,·,·,3
CC(C)CC#Cc1cnc2c(c1)C(=O)N([C@@H](C)CO)C[C@@H](C)[C@@H](CN(C)C(=O)CN1CCOCC1)O2,-2,-2,·,·,2
C[C@@H]1CN([C@H](C)CO)C(=O)CCCn2cc(nn2)CO[C@H]1CN(C)S(=O)(=O)c1ccc(F)cc1,1,23*!,·,·,-1
COc1ccc(NC(=O)Nc2cccc3c2O[C@@H](CN(C)Cc2ccc(Oc4ccccc4)cc2)[C@H](C)CN([C@@H](C)CO)C3=O)cc1,0,16*,·,·,0
COc1ccccc1/C=N/NC(=O)COCC(=O)N/N=C/c1ccccc1OC,4,19*,5,-1,-2
CNC[C@H]1OCCCC[C@@H](C)Oc2ccc(N(C)C)cc2C(=O)N([C@H](C)CO)C[C@H]1C,5,15*,·,·,2
Cc1cc(/C=N/NC(N)=S)c(C)n1-c1ccc(Cl)c(Cl)c1,1,-3,4,14,11
CC(=O)Nc1cccc(-c2ccnc3c2CC(C(=O)NCc2ccncc2)O3)c1 (stereo not drawn),-1,·,-1,·,-6
Cc1ccc(NC(=O)n2ccc(-c3ccc(-n4ccnc4)cc3)n2)cc1,2,17*,6,·,-2
C[C@@H]1CN([C@H](C)CO)C(=O)c2cc(NS(=O)(=O)c3ccccc3)ccc2O[C@@H]1CN(C)Cc1ccc(Oc2ccccc2)cc1,4,17*,·,·,-2
CN(CCCn1ccc(NC(=O)OCc2ccccc2)nc1=O)Cc1ccco1,-6,25*,5,·,8
COc1ccc(C#Cc2ccc3c(c2)O[C@H](CN(C)S(=O)(=O)c2ccccc2F)[C@H](C)CN([C@H](C)CO)S3(=O)=O)cc1,2,16*!,·,·,3
O=C(O)C[C@@H]1C[C@@H]2c3cc(NC(=O)C4CCC4)ccc3O[C@@H]2[C@H](CO)O1,1,-2,·,·,-1
O=c1c2ccccc2sn1-c1cc(S(=O)(=O)N2CCOCC2)ccc1N1CCCC1,·,·,5,27*,·
Cc1ccc(-c2ccc(=O)n(CC(=O)Nc3ccc4c(c3)OCCO4)n2)cc1,4,20*,2,6,-4
CS(=O)(=O)N1[C@@H](C#N)[C@H](c2ccc(-c3ccccc3F)cc2)[C@@H]1CO,-2,·,·,·,0
C[C@H](CO)N1C[C@H](C)[C@H](CN(C)C(=O)CN(C)C)Oc2ncc(-c3ccc(C(=O)N(C)C)cc3)cc2C1=O,2,2,·,·,-1
C[C@@H]1CN([C@H](C)CO)S(=O)(=O)c2ccc(-c3ccccc3)cc2O[C@@H]1CN(C)S(C)(=O)=O,8,0,·,·,-2
O=C(NC1CCC1)[C@H]1[C@H](CO)[C@H]2Cn3c(ccc(-c4ccccc4)c3=O)[C@H]2N1CC1CC1,-2,-1,·,·,1
C[C@@H]1CN([C@H](C)CO)C(=O)c2cc(N(C)C)ccc2O[C@H]1CN(C)S(=O)(=O)c1ccccc1,-7,33*,·,·,4
C[C@H](CO)N1C[C@H](C)[C@@H](CN(C)CC2CCCCC2)Oc2c(NC(=O)Cc3ccccc3)cccc2C1=O,-3,21*,1,·,-2
